Source: PubChem BioAssay
NS1 inh – qHTS Assay for Inhibitors of Influenza NS1 Protein Function; AID 2326, 2010; 270,000 tested, 0.4% active; Potency, µM (series often up to 46.1 µM), for the others: top-dose activity, positive = more growth; calls by dose curve; further: potency means the concentration at half of the fitted maximal effect; actives are rising curves; nearly all actives have a fitted effect of over 50% in size
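Read-out: OD600 growth recovery of NS1-expressing budding yeast. Cells grown overnight at 30C in -URA glucose medium, washed, resuspended and diluted 1:100 in 2% galactose assay medium, pH 6.0. Same strain lacking NS1 served as positive control.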
CHX counter – Cycloheximide Counterscreen for Small Molecule Inhibitors of Shiga Toxin. AID 2314, 2010. max response, %. 300,000 tested, 12% active. cell reporter, cycloheximide protein synthesis inhibition counterscreen; in the data active means max response mostly above about 13%, no sharp cut-off; inactive means mostly below about 14%; further: read at 38.3 µM for the half of the compounds with a filed dose; 0% is about no effect
Shiga inhibitor – A qHTS for Small Molecule Inhibitors of Shiga Toxin; Vero cells, Shiga toxin protein synthesis inhibition reporter; inhibition, % at 38.7 µM; 290,000 tested, 9.2% active; AID 2315, 2010; in the data active means inhibition mostly above about 28%, no sharp cut-off; inactive means mostly below about 43%; further: 0% is about no effect
Pf growth 96h – Primary qHTS for delayed death inhibitors of the malarial parasite plastid, 96 hour incubation; 320,000 tested, 6.9% active; AID 504834, 2011; P. falciparum luciferase reporter growth, 96 h; Potency, µM (highest dose often 28.7 µM), without a hit: at the highest dose activity change, negative = inhibition, hits mostly inhibitors; further: potency means the concentration at half of the fitted maximal effect; on the % scale 0 is the no-effect control and ±100 the full control effect
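Two-generation exposure (96 h) targets delayed-death phenotype. Reporter parasites carrying integrated firefly luciferase, in red cells at 2% hematocrit and 0.05% parasitemia final, kept at 37 C, 5% CO2; luminescence loss indicates inhibition.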
Pf growth 48h – Primary qHTS for delayed death inhibitors of the malarial parasite plastid, 48 hour incubation; P. falciparum luciferase growth in erythrocytes, 48 h; Potency, µM (top dose mostly 28.7 µM), without a hit: at the highest dose activity change, negative = inhibition, usual class: inhibitors; 310,000 tested, 5.9% active; AID 504832, 2011; further: potency means the concentration at half of the fitted maximal effect; on the % scale 0 is the no-effect control and ±100 the full control effect
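Erythrocytes infected with P. falciparum carrying an integrated firefly luciferase reporter (2% hematocrit, 0.1% parasitemia final) were exposed to compounds in RPMI 1640 with 0.5% Albumax at 37 C, 5% CO2. Growth inhibition was scored as reduced luminescence.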
SARS PLP yeast – qHTS of Yeast-based Assay for SARS-CoV PLP | 330,000 tested, 0.19% active | S. cerevisiae expressing SARS-CoV PLpro, growth rescue | Potency, µM (highest dose often 32.9 µM), without a hit: at the top dose activity, positive = growth rescue, usual class: activators; calls by dose curve; further: potency means the concentration at half of the fitted maximal effect; 0% is about no effect; nearly all actives have a fitted effect of over 55% in size
* hit, by the source's call; i = inactive; ? = inconclusive; · = no result shown; [ ] = dose if it differs, or a comment. Compounds with a hit are over-represented: about 21% of the library has one in this group of screens. Unless noted, the call rests on the fitted dose curve; in most records, active means well fitted inhibition curve with a large enough effect; inconclusive means small, poorly fitted or top-dose-only effect, or another doubt; inactive means no such curve, though single readings can be large or run the other way.

SMILES	NS1 inh	CHX counter	Shiga inhibitor	Pf growth 96h	Pf growth 48h	SARS PLP yeast
CC(=O)c1ccc(N2CCN(C(=S)Nc3cc(C)ccc3C)CC2)cc1	0.9%	7.1	28.6	?	10.4µM*	16.1%
COc1ccc(/C=C2\CCC/C(=C\C=N\N(C)C)C2=O)cc1	·	27.7*	40.7	?	-8.7%	-8.5%
Cc1cc(N)ccc1N=Nc1c(C)n(C)n(-c2ccccc2)c1=O	17.5%	30.9*	28.9	11.6%	10.7%	-7.0%
CC(=O)Nc1ccc(N=NC2C(=O)N(C(N)=S)N=C2C)cc1 (stereo not drawn)	?	20.8*	40.4	?	0.6%	-2.0%
c1cc(-c2cccs2)nc(-c2cccs2)c1	-6.6%	45.6*	52.7*	13.2%	23.6%	-3.9%
COC(=O)c1ccc(/C=C(/NC(=O)c2ccccc2)C(=O)N2CCOCC2)cc1	-11.9%	1.0	-1.4	11.4%	-14.6%	2.4%
C=CCc1cc(Cl)ccc1OCCN1CC(C)OC(C)C1 (stereo not drawn)	3.2%	-2.1	-6.0	22.3%	?	-1.2%
O=C(N/N=C\c1cccc(O)c1)c1ccncc1	-3.8%	·	·	·	·	·
Cc1cc(-c2ccccc2C(=O)NC2CCCCC2)on1	-0.2%	-0.7	-10.2	12.3%	26.2%	-0.9%
COC(=O)[C@]1(C)N[C@H](CN(C)C(=O)C2CCCCC2)[C@@H]2C(=O)N(C)C(=O)[C@@H]21	·	·	·	·	·	0.8%
CC(C)(C)c1ccc(OCc2ccc(C(=O)N/N=C3\CC4CC=CC34)cc2)cc1 (stereo not drawn)	11.9%	16.8*	17.5	-16.1%	10.2%	-6.7%
CN(C)c1ccc(NC(=O)c2sc(SCC(=O)Nc3nccs3)nc2N)cc1	10.3%	33.1*	108.7*	5.8%[5.75 µM]	-18.5%	-3.4%
CN=C1NN=C(c2cc(C)n(-c3ccc(Cl)cc3)c2C)CS1	·	58.9*	136.5*	?	6.9%	3.7%
O=C(Nc1ccccc1)N(CCN1CCOCC1)Cc1ccccc1F	1.3%	15.2*	-3.1	1.1%	1.7%	2.1%
CCOc1cc(C(=O)N=c2sccn2C)cc(Br)c1OC	-10.8%	12.3	-4.8	7.38µM*	?	-10.3%
COc1ccc(Nc2ncnc3ccccc23)cc1	-0.5%	29.7*	71.2*	·	131.7%	3.6%
Cn1c(CNC(=O)CNC(=O)c2ccccc2)cc(=O)n(C)c1=O	7.4%	-1.8	-2.9	16.7%	20.7%	-3.3%
CSc1nc2c(cc1C#N)CCC2	1.4%	2.4	-10.4	-8.1%	20.5%	2.0%
Cc1cccc(OCCOC(=O)Nc2ccccc2)c1	-5.9%	16.4*	-31.2	-6.7%	2.6%	-9.6%
O=S(=O)(Cc1ccccc1)N1CCc2ccccc21	-9.6%	13.1*	33.7*	·	-13.5%	-4.7%
Cc1cccc([N+](=O)[O-])c1NC(=O)COC(=O)c1nc2nccc(C)n2n1	·	·	·	1.8%	22.8%	-2.9%
COc1ccccc1CCNC(=O)C(=O)NCC1OCCN1S(=O)(=O)c1ccc([N+](=O)[O-])cc1 (stereo not drawn)	-1.4%	11.8	-6.4	?	?	1.0%
S=C(NC1CCCCC1)N1CCCCC1	-0.1%	8.9	12.8	28.2%	4.8%	1.0%
Cc1cc(/C=N/NC(N)=S)c(C)n1-c1cccc(Cl)c1	·	-3.7	-7.5	50.8%[5.75 µM]	-26.5%	2.6%
O=C(NCCc1c[nH]c2ccccc12)C(=O)NCC(c1ccco1)N1CCN(c2ccccc2F)CC1 (stereo not drawn)	15.6%	-2.9	-7.3	?	-21.6%	-4.5%
SMILES	NS1 inh	CHX counter	Shiga inhibitor	Pf growth 96h	Pf growth 48h	SARS PLP yeast
N#CC1=C(Nc2ccccc2)SC=C(c2ccccc2)N=C1N1CCOCC1	6.3%	9.1	14.3	?	·	10.4%
CCc1ccc(/C(C)=N/NS(=O)(=O)c2ccc(OC)cc2)s1	-12.1%	-2.1	-9.3	32.9%	30.0%	-1.7%
Cc1cccc(C)c1OCc1cc(C(=O)N(Cc2nccn2C)C(C)C)no1	-12.7%	19.3*	25.0	-5.5%	?	0.4%
COC(=O)c1cc(S(=O)(=O)NC2CCCCC2)cn1C	14.4%	-1.9	-5.3	25.7%	-14.2%	-1.5%
CSCC[C@H](NC(=O)c1nn(C)c(=O)c2ccccc12)c1nc2ccccc2[nH]1	-8.3%	24.3	-10.1	?	?	0.9%
CC1CCCC(C)N1CCCNC(=O)c1ccc2c(c1)NC(=O)c1ccccc1S2 (stereo not drawn)	-15.1%	9.5	-2.0	?	4.15µM*	-1.7%
C/C(CCC1CC(C)OC1=O)=N/Nc1nc(-c2ccccc2)cs1 (stereo not drawn)	9.3%	21.8*	44.1*	35.6%	21.0%	-0.7%
O=C(Oc1cccc(NC(=O)c2cccs2)c1)c1cccc(S(=O)(=O)N2CCCC2)c1	?	13.6*	38.2	?	62.4%	-14.0%
CC1=C(C(=O)Nc2ccc(CC(=O)NCc3ccc(OC(C)C)cc3)cc2)SCCO1	6.0%	41.6*	81.6*	?	101.8%	16.6%
COc1cc(CNc2ccc3[nH]c(=O)[nH]c3c2)ccc1OCc1ccc(C)cc1	6.4%	26.4*	117.7*	36.0%	43.5%	-1.3%
O=[N+]([O-])c1ccc2nc(CCCc3nc4ccc([N+](=O)[O-])cc4[nH]3)[nH]c2c1	-0.5%	14.5	52.5*	52.1%	-26.2%	-0.7%
O=C(CSCc1ccc(Cl)cc1)Nc1ccc(O)cc1C(=O)O	-8.5%	4.5	-14.3	380.2%	-0.2%	-5.6%
Cc1cc2ncn(C(=O)c3ccc4c(c3)OCO4)c2cc1C	-4.0%	10.5	31.1	2.94µM*	34.9%	-3.9%
COc1ccccc1NS(=O)(=O)c1ccc(C)c(C(=O)Nc2cc(C)on2)c1	·	·	·	·	·	-10.8%
Cc1ccc(NC(=O)c2ccc(N/N=C/c3cccc(O)c3)c([N+](=O)[O-])c2)cc1	8.1%	0.5	19.7	5.22µM*	?	1.9%
NS(=O)(=O)c1ccc(NC(=O)CSc2nc3c(cnn3-c3ccccn3)c(=O)[nH]2)cc1	·	·	·	-1.0%	4.8%	-5.5%
Cc1c(C(=O)OCC2CCCO2)[nH]c2c1C(=O)CC(c1ccc(N(C)C)cc1)C2 (stereo not drawn)	-5.6%	-1.1	17.9	91.2%	?	-3.7%
O=C(Nc1nc2ccccc2[nH]1)C1CCC1	·	41.6*	108.5*	-18.4%	223.7%	0.0%
Cc1c(Cc2ccccc2)c(=O)oc2c(C)c(OCC(=O)Nc3ccc(C#N)cc3)ccc12	4.7%	-1.1	-8.1	2.08µM*	?	5.7%
C=CCOc1ccccc1CNCc1cccnc1	-9.6%	3.8	-14.6	31.7%	1.0%	2.6%
C/C(=N\NC(=O)c1ccccn1)c1ccc(C(=O)O)s1	0.2%	45.0*	74.2*	-1.7%	92.2%	1.4%
CC1CN(Cc2cc(=O)oc3cc(O)ccc23)CC(C)O1 (stereo not drawn)	25.0%	1.4	-5.2	?	?	6.3%
COc1ccc(-c2ccc(SCC(=O)NC3CCCCC3)nn2)cc1	14.2%	8.9	47.4	3.1%	93.7%	7.6%
Cn1cc(S(=O)(=O)NC2CCCC2)c(=O)n(C)c1=O	·	·	·	24.0%	7.2%	1.0%
COC(=O)CSc1nc(C2CC2)cc(C(F)(F)F)c1C#N	-14.0%	-1.7	-14.6	·	0.7%	6.4%
